# An excerpt weighted towards active compounds, which were near 4.7% of everything screened.
# HepG2 tox-1: qHTS for Inhibitors of TGF-b: Cytotox Counterscreen. HepG2 CAGA-GFP viability, ATP luminescence, 18 h. Potency, µM (highest dose often 46.1 µM), without a hit: top-dose activity change, negative = cytotoxicity, usual class: cytotoxic. actives 0.76% (n = 410,000). AID 588856, 2011; note: potency is the fitted concentration of half-maximal effect
#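 CellTiter-Glo luminescence gave cytotoxicity after 18 hours at 37 degrees C. The cells were HepG2 CAGA-GFP in 1% FBS DMEM, stimulated with 500 pg/mL TGF-beta after compound addition. %Activity was normalised to no-cell wells (complete cell-killing) and DMSO (no toxicity), and curves were fitted and classified.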
# DRD3 antagonist: qHTS of D3 Dopamine Receptor Antagonist: qHTS | D(3) dopamine receptor (Homo sapiens), P35462 | D3R cells, DiscoveRx beta-arrestin luminescence, antagonist mode; hits give low values | max response, negative = inhibition, % | actives 2.5% (n = 360,000); in the data active = max response below about -50%; inconclusive = no clear call, values can overlap the other calls; note: % is set by controls: 0 for no effect and ±100 for the full control effect
# Target sequence (P35462 whole entry, looked up): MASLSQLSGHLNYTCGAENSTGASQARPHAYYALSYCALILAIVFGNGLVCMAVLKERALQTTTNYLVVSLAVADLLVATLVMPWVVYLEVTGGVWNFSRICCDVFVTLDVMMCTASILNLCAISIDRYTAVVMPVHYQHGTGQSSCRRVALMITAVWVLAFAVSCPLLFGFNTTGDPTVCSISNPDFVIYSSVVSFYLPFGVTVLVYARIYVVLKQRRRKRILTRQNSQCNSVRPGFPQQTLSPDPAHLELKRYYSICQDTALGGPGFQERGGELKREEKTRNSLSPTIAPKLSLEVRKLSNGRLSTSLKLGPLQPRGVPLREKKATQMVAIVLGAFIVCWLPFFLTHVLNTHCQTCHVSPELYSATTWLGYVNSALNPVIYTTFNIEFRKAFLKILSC
#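 Cells plated overnight at 1500 cells/well, then exposed to library compounds with dopamine controls for 90 minutes at 37 degrees C. DiscoveRx reagent added for 30–60 minutes at room temperature; luminescence read, quantitative HTS format.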
# TGFb SMAD3 inh: qHTS for Inhibitors of TGF-b; HepG2 CAGA-GFP TGF-b/SMAD3 reporter, GFP fluorescence, 18 h; TGF-beta stimulated, 500 pg/mL final; Potency, µM (top dose mostly 46.1 µM), without a hit: at the highest dose activity, negative = inhibition, actives largely listed as inhibitors; actives 1.2% (n = 410,000); AID 588855, 2011; note: potency is the fitted concentration of half-maximal effect; % is set by controls: 0 for no effect and ±100 for the full control effect; nearly all actives have a fitted effect of over 65% in size
#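 Read-out: total well GFP (ex488/em500-530) summed from mean per-cell fluorescence. Cells: HEPG2 CAGA-GFP, 1% FBS DMEM, 18 h at 37 degrees C with 500 pg/mL final TGF-beta. Unstimulated wells served as the full-inhibition control; stimulated DMSO wells = 0%.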
# DRD3 agonist: qHTS of D3 Dopamine Receptor Agonist: qHTS | D(3) dopamine receptor (Homo sapiens), P35462 | D3R DiscoveRx beta-arrestin cells, luminescence, 90 min | max activation, % | actives 0.58% (n = 410,000); in the data active = max activation above about 30%; note: 0% is about no effect
#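 Cells at 1500/well, incubated overnight, then treated with pinned compounds (dopamine as control) for 90 min at 37 degrees C. DiscoveRx reagent added for 30 - 60 minutes at room temperature; luminescence read.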
# S2 tox: Viability Counterscreen for Primary qHTS for Inhibitors of ATXN expression | Potency, µM (doses to about 56.7 µM), actives largely listed as cytotoxic | S2 cells (HEK-293 line with an ATXN2-luciferase reporter) viability, CellTiter-Fluor protease fluorescence, 24 h | actives 0.49% (n = 400,000); note: potency is the fitted concentration of half-maximal effect; nearly all actives have a fitted effect of over 40% in size
# ATXN2 expr inh: Primary qHTS for Inhibitors of ATXN expression | HEK-293 ATXN2-luciferase reporter, luminescence, 24 h | Potency, µM (doses to about 57 µM), without a hit: at the top dose activity change, negative = inhibition, hits mostly inhibitors | actives 0.72% (n = 360,000); note: potency is the fitted concentration of half-maximal effect; % is set by controls: 0 for no effect and ±100 for the full control effect; nearly all actives have a fitted effect of over 55% in size
#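 ATXN2-luciferase reporter cells (luciferase flanked by upstream and downstream ATXN2 gene portions) were treated 24 h at 37 °C with compounds at up to 57 uM. SteadyGlo luminescence gave expression; GF-AFC fluorescence gave viability.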
# TGFb CAGA inh: qHTS for Inhibitors of TGF-b: Confirmation of Cherry Picks; shares compounds with TGFb SMAD3 inh; HepG2 CAGA-GFP TGF-b reporter, GFP fluorescence, 18 h; cells stimulated with TGF-beta, 500 pg/mL; Potency, µM (series often up to 46.1 µM), without a hit: at the highest dose activity, negative = inhibition, hits mostly inhibitors; actives 63% (n = 1,600); AID 720534, 2013; note: potency is the fitted concentration of half-maximal effect; % is set by controls: 0 for no effect and ±100 for the full control effect; nearly all actives have a fitted effect of over 65% in size
# HepG2 tox-2: qHTS for Inhibitors of TGF-b: Cytotox Counterscreen for Cherry Picks | actives 27% (n = 1,600) | HepG2 CAGA-GFP viability, ATP luminescence, 18 h; cells stimulated with TGF-beta, 500 pg/mL | shares compounds with TGFb SMAD3 inh | AID 720535, 2013 | Potency, µM (doses to about 46.1 µM), for the others: at the top dose activity, negative = cytotoxicity, hits mostly inhibitors; note: potency is the fitted concentration of half-maximal effect; % is set by controls: 0 for no effect and ±100 for the full control effect; nearly all actives have a fitted effect of over 70% in size
# CCL64 TGFb inh: qHTS for Inhibitors of TGF-b: CCL64 Cells Orthogonal Assay for Cherry Picks; shares compounds with TGFb SMAD3 inh; CCL64 CAGA-GFP reporter, TGF-b stimulated, GFP fluorescence, 18 h; Potency, µM (titrated, usually from 46.1 µM), for inactives: top-dose activity, negative = inhibition, most hits filed as inhibitors; actives 41% (n = 1,600); AID 720536, 2013; note: potency is the fitted concentration of half-maximal effect; nearly all actives have a fitted effect of over 65% in size
# TGFb COP inh: qHTS for Inhibitors of TGF-b: Hit Validation in HepG2 Cells using COP promoter. actives 3% (n = 1,600). Potency, µM (series often up to 46.1 µM), inactives show at the highest dose activity, negative = inhibition, most hits filed as inhibitors. shares compounds with TGFb SMAD3 inh. HepG2 COP-GFP TGF-b reporter, GFP fluorescence, 18 h; cells stimulated by added recombinant TGF-beta; note: potency is the fitted concentration of half-maximal effect; nearly all actives have a fitted effect of over 70% in size
# SK-N-SH 3D tox: qHTS of pediatric cancer cell lines to identify multiple opportunities for drug repurposing: Orthogonal 3D viability screen for SK-N-SH cells; shares compounds with ATXN2 expr inh; SK-N-SH 3D spheroid viability, PI/Hoechst imaging, 72 h; Potency, µM (highest dose often 30.7 µM), most hits filed as inhibitors; actives 70% (n = 65); AID 1347135, 2019
# SJGBM2 3D viab: qHTS of pediatric cancer cell lines to identify multiple opportunities for drug repurposing: Orthogonal 3D viability screen for SJ-GBM2 cells. actives 80% (n = 65). Potency, µM (highest dose often 30.7 µM), most hits filed as inhibitors. SJ-GBM2 3D spheroid viability, PI/Hoechst imaging, 72 h. shares compounds with ATXN2 expr inh. AID 1347136, 2019
# Daoy 3D tox: qHTS of pediatric cancer cell lines to identify multiple opportunities for drug repurposing: Orthogonal 3D viability screen for Daoy cells. shares compounds with ATXN2 expr inh. AID 1347137, 2019. Potency, µM (series often up to 30.7 µM), hits mostly inhibitors. actives 50% (n = 65). Daoy 3D spheroid viability, PI/Hoechst imaging, 72 h
# TC32 3D casp: qHTS of pediatric cancer cell lines to identify multiple opportunities for drug repurposing: Orthogonal 3D caspase screen for TC32 cells; TC32 3D spheroids, caspase-3/7 fluorescence imaging, 24 h; Potency, µM (series often up to 30.7 µM), usual class: inhibitors; AID 1347138, 2019; shares compounds with ATXN2 expr inh; actives 30% (n = 65)
# TC32 3D tox: qHTS of pediatric cancer cell lines to identify multiple opportunities for drug repurposing: Orthogonal 3D viability screen for TC32 cells; shares compounds with ATXN2 expr inh; TC32 3D spheroid viability, PI/Hoechst imaging, 72 h; Potency, µM (top dose mostly 30.7 µM), hits mostly inhibitors; actives 60% (n = 65)
# MG63 3D tox: qHTS of pediatric cancer cell lines to identify multiple opportunities for drug repurposing: Orthogonal 3D viability screen for MG 63 (6-TG R) cells | MG-63 (6-TG R) 3D spheroid viability, PI/Hoechst imaging, 72 h | shares compounds with ATXN2 expr inh | actives 50% (n = 65) | AID 1347140, 2019 | Potency, µM (doses to about 30.7 µM), most hits filed as inhibitors
# RD 3D tox: qHTS of pediatric cancer cell lines to identify multiple opportunities for drug repurposing: Orthogonal 3D viability screen for RD cells; RD rhabdomyosarcoma 3D spheroid viability, PI/Hoechst imaging, 72 h; actives 50% (n = 65); shares compounds with ATXN2 expr inh; Potency, µM (series often up to 30.7 µM), actives largely listed as inhibitors
# The depositor's hits bear a star; i = inactive; ? = inconclusive; · = no result shown. Unless noted, calls come from the whole dose curve; as a rule, active = well fitted curve in the direction sought with a large enough effect; inconclusive = small, poorly fitted or top-dose-only effect, or another doubt; inactive = no such curve, though single readings can be large; an effect the other way counts as inactive or inconclusive.
SMILES,HepG2 tox-1,DRD3 antagonist,TGFb SMAD3 inh,DRD3 agonist,S2 tox,ATXN2 expr inh,SK-N-SH 3D tox,SJGBM2 3D viab,Daoy 3D tox,TC32 3D casp,TC32 3D tox,MG63 3D tox,RD 3D tox,others
CC(=O)OCC(=O)[C@@]12N=C(C)O[C@@H]1C[C@H]1[C@@H]3CCC4=CC(=O)C=C[C@]4(C)[C@H]3[C@@H](O)C[C@@]12C,·,·,·,-1.8,i,-6.3%,i,?,i,i,i,i,i,
Oc1ccc(F)c(CN2CCN(c3ncc(Cc4ccccc4)cn3)CC2)c1,·,-10.2,·,-4.4,·,·,·,·,·,·,·,·,·,
C[C@]1(c2nc3c(C(N)=O)cccc3[nH]2)CCCN1,·,·,·,·,·,12.0%,4.56µM*,4.06µM*,?,i,?,?,i,
Cc1ccc(CNC(=O)c2cc3c(=O)n(Cc4ccco4)ccc3nc2C)cc1,-7.3%,·,?,28.7,·,·,·,·,·,·,·,·,·,
O=C1C(Cl)=C(NCCN2CCOCC2)C(=O)c2ncccc21,·,·,·,·,·,9.68µM*,3.23µM*,4.56µM*,6.44µM*,i,11.4µM*,5.11µM*,11.4µM*,
O=C(O)c1ccc([N+](=O)[O-])cc1-c1cc([N+](=O)[O-])ccc1C(=O)O,4.8%,-7.0,19.7%,-0.8,i,1.7%,·,·,·,·,·,·,·,
CC/C=C(\C(=O)N[C@@H]1C(=O)N2C(C(=O)OCOC(=O)C(C)(C)C)=C(COC(N)=O)CS[C@H]12)c1csc(N)n1,·,·,·,-29.5,i,-1.3%,·,·,·,·,·,·,·,
COc1cccc2c1C(=O)c1c(O)c3c(c(O)c1C2=O)C[C@@](O)(C(=O)CO)C[C@@H]3O[C@H]1C[C@H](N)[C@H](O)[C@H](C)O1,4.6%,-14.6,3.55µM*,-6.7,3.98µM*,0.316µM*,0.181µM*,0.287µM*,2.88µM*,1.02µM*,0.323µM*,4.06µM*,2.56µM*,TGFb CAGA inh=0.164µM*;HepG2 tox-2=0.517µM*;CCL64 TGFb inh=1.3µM*;TGFb COP inh=-0.6%
CC(C)c1ccc(CN(Cc2ccco2)c2cnc(S(C)(=O)=O)nc2C(=O)Nc2ccccc2)cc1,-17.1%,·,?,2.0,i,15.1%,·,·,·,·,·,·,·,
CCCCCCC(=O)N1C/C=C\C(c2ccc(OC)cc2)N(Cc2ccc(F)cc2)C(=O)C1Cc1ccccc1 (centres undefined),-9.3%,·,-18.1%,·,·,·,·,·,·,·,·,·,·,
CC(=O)O[C@@]12CO[C@H]1C[C@H](O)[C@@]1(C)C(=O)[C@H](O)C3=C(C)[C@@H](OC(=O)C(O)[C@@H](NC(=O)OC(C)(C)C)c4ccccc4)C[C@@](O)([C@@H](OC(=O)c4ccccc4)[C@@H]21)C3(C)C (some centres undefined),·,·,·,·,·,?,0.0256µM*,0.0046µM*,2.56µM*,i,?,8.1µM*,?,

# Bioassay records (PubChem)
